Screens deposited in PubChem BioAssay by National Center for Advancing Translational Sciences (NCATS).
Sampled rows, rich in hits. Any-hit rate of the full collection: about 19%.
ELG1 repair inh – inhibitors of ELG1-dependent DNA repair in HEK293T cells | HEK293T ELG1-luciferase reporter, luminescence, 16 h; DNA damage induced by 5-fluorouridine | Potency, µM (series often up to 46.1 µM), hits mostly inhibitors | 2.3% of 330,000 active | AID 504467; further: nearly all actives have a fitted effect of over 55% in size
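HEK293T cells expressing luciferase-tagged ELG1 (2,000/well) received 5-Fluorouridine plus compound or DMSO for 16 hr at 37 °C. Luciferase was read by ONE-Glo luminescence after 30 min at room temperature.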
IL-1B inflam inh – inflammasome signaling inhibition, IL-1 beta readout; THP-1 LPS/ATP IL-1B secretion, AlphaLISA, 16 h; stronger effect = lower value; activity change, % at 57.5 µM; 4.7% of 360,000 active; AID 743279; in the data active means activity change below about -50%; inconclusive means mostly about -30% to -49%
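Secreted IL-1B measured by AlphaLISA bead assay after 16 h compound exposure of THP-1 cells; compounds (final up to 57.5 uM) added 1 h before LPS (250 ng/mL) and ATP (1.25 mM) stimulation; lower signal means less secretion.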
DT40 TDP1 CPT – growth inhibition of DT40 Tdp1-/-;hTDP1 cells with camptothecin (screen for TDP1 inhibitors) | 12% of 420,000 active | Potency, µM (top dose mostly 46.2 µM), hits mostly inhibitors | AID 686979 | chicken DT40 Tdp1-/-;hTDP1 cells + 20 nM CPT, ATP luminescence, 48 h; further: nearly all actives have a fitted effect of over 55% in size
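Chicken DT40 Tdp1-/- cells stably complemented with human TDP1 were seeded at 400 cells/well in medium containing 20 nM camptothecin, exposed to pin-transferred compounds, and grown at 37 °C for at least 48 hr. Viability was read as ATP luminescence.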
HT1080-NT tox – kills 2HG-producing HT-1080-NT fibrosarcoma cells | Potency, µM (top dose mostly 46.1 µM), actives largely listed as cytotoxic | HT-1080-NT fibrosarcoma viability, CellTiter-Glo ATP luminescence, 48 h | AID 686970 | 1.6% of 360,000 active;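 further: NT is the 2HG producing partner of a matched IDH1 knockdown line; nearly all actives have a fitted effect of over 55% in size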
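A 48-hour cytotoxicity screen used HT-1080-NT cells plated 2 hours before compound delivery. ATP-based CellTiter-Glo luminescence measured viability, normalized to DMSO and no-cell controls.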
HT1080 IDH1KD tx – toxicity to HT-1080 IDH1 knockdown cells (counter line) | HT-1080 IDH1 knockdown viability, ATP luminescence, 48 h | Potency, µM (top dose mostly 46.1 µM), most hits filed as cytotoxic | 2% of 360,000 active
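CellTiter-Glo luminescence after 48 h compound exposure at 37 degrees C of IDH1-knockdown HT-1080 cells in 5% FBS RPMI. %Activity scaled between DMSO wells and cell-free media wells, with curves fitted and assigned curve classes.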
TDP1 cell noCPT – qHTS for Inhibitors of human tyrosyl-DNA phosphodiesterase 1 (TDP1): qHTS in cells in absence of CPT; 15% of 420,000 active; Potency, µM (top dose mostly 46.2 µM), usual class: inhibitors; DT40 Tdp1-/- hTDP1 cells, no CPT, ATP luminescence, 48 h; further: nearly all actives have a fitted effect of over 55% in size
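Seeded 400 DT40-hTDP1 cells/well (vehicle DMSO, no 20 nM CPT); pinned compounds; ≥48 hr at 37 °C; CellTiter-Glo luminescence as viability measure.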
Hits are given with their value; [ ] = dose if it differs, or a comment. Unless noted, the call rests on the fitted dose curve; in most records, active means well fitted curve in the direction sought with a large enough effect; inconclusive means small, poorly fitted or top-dose-only effect, or another doubt; inactive means no such curve, though single readings can be large; an effect the other way counts as inactive or inconclusive.

How did C[C@@H]1CCCCCCCCC(=O)OCCN1C(=O)OC(C)(C)C do in these assays?
ELG1 repair inh: inactive; IL-1B inflam inh: inactive; DT40 TDP1 CPT: 16µM; HT1080-NT tox: inactive; HT1080 IDH1KD tx: inactive; TDP1 cell noCPT: inconclusive

How did COc1ccc(OC)c(/C=C/c2ccnc3ccccc23)c1 do in these assays?
IL-1B inflam inh: -75.8; DT40 TDP1 CPT: 3.66µM; HT1080-NT tox: inconclusive; HT1080 IDH1KD tx: inconclusive; TDP1 cell noCPT: 4.61µM

What do the screens show for `COCCc1nn2c(=O)cc(COC(=O)c3ccccc3C)nc2s1`?
DT40 TDP1 CPT: inactive; TDP1 cell noCPT: inactive

How did Cc1nc2cc(C(F)(F)F)ccc2n1C1CCN(CC(=O)NC(C)(C)C)CC1 do in these assays?
ELG1 repair inh: inactive; IL-1B inflam inh: inactive; DT40 TDP1 CPT: 18.4µM; HT1080-NT tox: inactive; HT1080 IDH1KD tx: inactive; TDP1 cell noCPT: inconclusive

Results for COc1ccc2nc(NC(=O)c3nc(SCc4ccc(F)cc4)ncc3Cl)sc2c1 ?
DT40 TDP1 CPT: inactive; TDP1 cell noCPT: inconclusive

What do the screens show for `Cc1cccc(CC(Cc2nc3ccccc3[nH]2)c2nc3ccccc3[nH]2)c1` (configuration not stated)?
ELG1 repair inh: inconclusive; IL-1B inflam inh: -75; DT40 TDP1 CPT: 16µM; HT1080-NT tox: 18µM; HT1080 IDH1KD tx: 26µM; TDP1 cell noCPT: inconclusive

How did COc1ccc(CNC(=O)/C=C/c2ccc(S(=O)(=O)N3CCOCC3)cc2)cc1 do in these assays?
ELG1 repair inh: inconclusive; IL-1B inflam inh: inactive; DT40 TDP1 CPT: inactive; HT1080-NT tox: inactive; HT1080 IDH1KD tx: inactive; TDP1 cell noCPT: inconclusive

What do the screens show for `COc1ncc2nc(-c3ccccc3)c(=O)n(CCC#N)c2n1`?
DT40 TDP1 CPT: inactive; TDP1 cell noCPT: inactive

Results for COc1ccc(CNC(=O)c2cc3c(=O)oc4ccc(C)cc4c3s2)c(OC)c1 ?
DT40 TDP1 CPT: inactive; TDP1 cell noCPT: inactive

Results for CCCN1C(=O)/C(=C/c2cc(C)n(C)c2C)SC1=Nc1ccc(OC)cc1 ?
ELG1 repair inh: inactive; IL-1B inflam inh: inactive; DT40 TDP1 CPT: 13µM; HT1080-NT tox: inconclusive; HT1080 IDH1KD tx: inactive; TDP1 cell noCPT: 9.2µM

Results for CCc1cccc(CC)c1NC(=O)C(CC)n1nc(C)n2c(cc3cc(C)ccc32)c1=O (configuration not stated) ?
DT40 TDP1 CPT: inconclusive; TDP1 cell noCPT: 21µM

Results for COc1ccc(O)c(C(=O)C2c3ccccc3C(=O)N2c2ccc(C)cc2)c1 (configuration not stated) ?
ELG1 repair inh: inconclusive; DT40 TDP1 CPT: inactive; HT1080-NT tox: inactive; HT1080 IDH1KD tx: inactive; TDP1 cell noCPT: inactive

How did COc1ccc(CN(C)C(=O)COC(=O)c2cnc(Cl)c(Cl)c2)cc1 do in these assays?
ELG1 repair inh: inactive; IL-1B inflam inh: -98.8; DT40 TDP1 CPT: inactive; HT1080-NT tox: inactive; HT1080 IDH1KD tx: inactive; TDP1 cell noCPT: inactive

Results for O=C(CCCN1C(=O)/C(=C/c2ccccc2Cl)SC1=S)Nc1cccnc1 ?
ELG1 repair inh: inconclusive; IL-1B inflam inh: inconclusive; DT40 TDP1 CPT: 4.6µM; HT1080-NT tox: inactive; HT1080 IDH1KD tx: inactive; TDP1 cell noCPT: 16µM

What do the screens show for `Cc1ncsc1CCOC(=O)C1C2CC3CC(C2)CC1C3` (configuration not stated)?
ELG1 repair inh: inactive; IL-1B inflam inh: inactive; DT40 TDP1 CPT: inconclusive; HT1080-NT tox: inactive; HT1080 IDH1KD tx: inconclusive; TDP1 cell noCPT: 23µM

Results for Cc1ccc(OCC(=O)Nc2ccc([N+](=O)[O-])cc2)cc1 ?
ELG1 repair inh: inactive; IL-1B inflam inh: inactive; DT40 TDP1 CPT: inactive; HT1080-NT tox: inactive; HT1080 IDH1KD tx: inactive; TDP1 cell noCPT: inactive

How did CC(=O)c1c(C)[nH]c(C(=O)OC(C)C(=O)NC2CCCCC2)c1C (configuration not stated) do in these assays?
IL-1B inflam inh: inactive; DT40 TDP1 CPT: inactive; HT1080-NT tox: inactive; HT1080 IDH1KD tx: inactive; TDP1 cell noCPT: inconclusive

Results for Cc1cc(/C=C2\SC(=Nc3ccccc3)NC2=O)c(C)n1-c1ccc(S(N)(=O)=O)cc1 ?
ELG1 repair inh: 11µM; IL-1B inflam inh: inactive; DT40 TDP1 CPT: 5.2µM; HT1080-NT tox: 7.3µM; HT1080 IDH1KD tx: 5.2µM; TDP1 cell noCPT: 2.6µM

Results for CCCCCCCCCC[n+]1ccc(/C=C/c2ccc(N(C)C)cc2)c2ccccc21 ?
DT40 TDP1 CPT: 0.35µM; TDP1 cell noCPT: 0.32µM

What do the screens show for `O=C1Nc2ccccc2C(=O)C1(Cl)Cc1ccccc1` (configuration not stated)?
ELG1 repair inh: inactive; IL-1B inflam inh: inactive; DT40 TDP1 CPT: 6.5µM; HT1080-NT tox: inactive; HT1080 IDH1KD tx: inactive[9.24 µM]; TDP1 cell noCPT: 5.2µM

Results for CCc1nnc(NC(=O)CSc2nc3cc4c(cc3cc2C)OCCO4)s1 ?
ELG1 repair inh: inactive; IL-1B inflam inh: inactive; DT40 TDP1 CPT: inactive; HT1080-NT tox: inactive; HT1080 IDH1KD tx: inactive; TDP1 cell noCPT: inactive

How did O=C(Nc1cccc(Cl)c1)c1cc(S(=O)(=O)N2CCOCC2)cs1 do in these assays?
ELG1 repair inh: inactive; IL-1B inflam inh: inactive; DT40 TDP1 CPT: inconclusive; HT1080-NT tox: inactive; HT1080 IDH1KD tx: inactive; TDP1 cell noCPT: inactive

Results for CCCn1c(CCl)nc2cc(S(=O)(=O)N3CCOCC3)ccc21 ?
ELG1 repair inh: inconclusive; IL-1B inflam inh: inactive; DT40 TDP1 CPT: inactive; HT1080-NT tox: inactive; HT1080 IDH1KD tx: inactive; TDP1 cell noCPT: inactive
